The record followed here is PubChem BioAssay AID1376 (SRMLSC, 2008).

Each structure is given as a SMILES string. Where “and” joins values, the source holds several entries; their conditions need not be identical. Equal values may be shown once. Among all 220,000 compounds or so, about 530 (0.24%) were called active. This is one part of a sample in which actives are shown more often than they occur. No stated cut-off is given here; in the data, active means inhibition above about 13%; inconclusive means no clear call, values can overlap the other calls; inactive means below that. Entries with a potency or affinity are not part of this list. More than one record can exist for a structure, and the calls need not agree.

In this assay the target is Bifunctional protein GlmU (Mycobacterium tuberculosis (strain ATCC 25618 / H37Rv)) (UniProt P9WMN3). The assay can be described thus: inhibition of mycobacterial GlmU enzyme – biochemical, glucosamine-1-phosphate acetyltransferase (AID 1376).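 Further: 0% = complete reaction with vehicle and 100% = reaction without substrate.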 The settings on record: M. tuberculosis GlmU acetyltransferase enzyme assay; stronger effect = higher value;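 tested at 30 µM in the primary screen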.
Sequence of Bifunctional protein GlmU (Mycobacterium tuberculosis (strain ATCC 25618 / H37Rv)) (P9WMN3 whole entry, looked up): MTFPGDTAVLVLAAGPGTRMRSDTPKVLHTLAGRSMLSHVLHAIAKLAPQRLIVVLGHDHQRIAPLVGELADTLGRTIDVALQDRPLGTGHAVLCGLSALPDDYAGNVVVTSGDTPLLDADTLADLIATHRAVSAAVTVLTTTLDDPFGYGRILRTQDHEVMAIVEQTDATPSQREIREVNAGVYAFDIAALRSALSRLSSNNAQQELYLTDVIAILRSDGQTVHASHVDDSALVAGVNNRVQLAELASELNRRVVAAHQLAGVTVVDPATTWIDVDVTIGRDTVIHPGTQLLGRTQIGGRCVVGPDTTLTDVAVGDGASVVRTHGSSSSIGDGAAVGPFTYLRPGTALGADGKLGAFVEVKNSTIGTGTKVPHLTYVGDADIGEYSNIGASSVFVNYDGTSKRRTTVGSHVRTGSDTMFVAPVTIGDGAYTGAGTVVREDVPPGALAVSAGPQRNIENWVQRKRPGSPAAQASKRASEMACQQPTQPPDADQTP
In the case of `Cn1c(=O)c(C(=O)Nc2ncccc2O)c(O)c2ccccc21`, the inhibition is 2.25% (inactive).

Consider `COc1ccc(N2CCN(c3ccc(N)cc3C#N)CC2)cc1`, for which the inhibition was -1.62% (inactive).

As to `CSc1nsc(/C=C/Nc2ccc(C(=O)O)cc2)c1C#N`, the inhibition was -2.44% (inactive).

With `CN(C)c1ccc(/C=C2/C(=O)NC(=O)N(Cc3ccco3)C2=O)cc1`, the inhibition is -4.04% (inactive).

`Oc1cccc(/C=N/N(Cc2ccccc2)c2ccccc2)c1`: the inhibition was -0.56% (inactive).

As for `COC(=O)c1[nH]nc(C(=O)OC(C)(C)C)c1-c1ccccc1`, the inhibition is 13.6% (active).

As for `O=C(NCCCN1CCCCCC1)c1ccc2c(Cl)c3c(nc2c1)CCCC3`, the inhibition is -1.55% (inactive).

Turning to `COc1ccc(NC(=O)CN2CCN(CC(=O)Nc3ccccc3F)CC2)cc1OC`, the inhibition is -7.08% (inactive).

Turning to `O=C(/C=C/c1ccco1)Nc1ccccc1N1CCCC1`, the inhibition was -0.88% (inactive).

For the molecule `Cc1ccc(/C=N/NC(=O)C[n+]2ccccc2)o1`, the inhibition was 5.08% (inactive).

For the molecule `O=c1cc(Cl)[nH]c(=O)n1CCNc1ncc(C(F)(F)F)cc1Cl`, the inhibition was -0.65% (inactive).

For `Cc1cc(Cl)ccc1OCC(=O)OCC(=O)Nc1ccc(F)c([N+](=O)[O-])c1`, the inhibition is 4.62% (inactive).

As for `COc1ccc(C(c2c(O)c3ccccc3oc2=O)c2c(C)n(C)n(-c3ccccc3)c2=O)cc1` (stereo not given), the inhibition is 1.51% (inactive).

`COc1cc2c(C#N)c(N3CCCCC3)nc(N)c2c(N)n1`: the inhibition was -2.38% (inactive).

As for `Cn1cnnc1SCc1cccc(Br)c1`, the inhibition was 2.34% (inactive).

In the case of `COc1ccc(-c2c(-c3ccc(OCC(=O)NN)cc3O)n[nH]c2C)cc1`, the inhibition was 4.13% (inactive).

On to `COc1cc2c(cc1NS(=O)(=O)N1CCCC1)oc1ccccc12`, for which the inhibition was 1.9% (inactive).

In the case of `CCOc1ccccc1/C=N/NC(=O)CNC(=O)c1ccc(S(=O)(=O)N2CCOCC2)cc1`, the inhibition was 0.48% (inactive).

For the molecule `Cc1[nH]c2ccccc2c1C(=O)CSc1nc2ccccc2[nH]1`, the inhibition was 2.48% (inactive).

As for `O=C(O)c1ccc2c(c1)N(Cc1ccccc1)C(=O)c1ccccc1S2`, the inhibition was -0.29% (inactive).

Turning to `Cc1occc1C(=O)N/N=C/c1cnn(C)c1C`, the inhibition was 0.23% (inactive).

On to `CC(=O)Nc1cccc(Oc2ccc([N+](=O)[O-])cc2Cl)c1`, for which the inhibition was 2.81% (inactive).

With `COc1ccccc1NC(=O)N1CCC(c2nnc(SCC(N)=O)n2C)CC1`, the inhibition was 5.75% (inactive).

For the molecule `C=CCn1c(C(CC(C)C)CC(C)O)n[nH]c1=S` (stereo not given), the inhibition is -0.56% (inactive).

For the molecule `CC(C)(C)C1CCC(=NNC(=O)c2cc3c(s2)CCCC3)CC1` (stereo not given), the inhibition was -4.64% (inactive).

Take `CC(=O)Nc1ccc(S(=O)(=O)Nc2nc3ccc(C)cc3s2)cc1`: the inhibition was 13.2% (active).

`COc1cccc(NC(=O)C(Sc2nnc(Nc3ccccc3C)s2)c2ccccc2)c1` (stereo not given): the inhibition is -3.98% (inactive).

On to `CCN1CCN(CCC2Oc3cc([N+](=O)[O-])ccc3NC2=O)CC1` (stereo not given), for which the inhibition was -2.08% (inactive).

Take `Cc1ccccc1NC(=O)Nc1cc(-c2ccccc2)nn1C`: the inhibition is -3.02% (inactive).

Consider `CCSc1nc2ccccc2c(=O)n1C1CCOC(C)(C)C1` (stereo not given), for which the inhibition was 7.35% (inactive).

Consider `O=C(NNC(=S)NC(=O)c1cccnc1)c1ccccc1`, for which the inhibition is -2.11% (inactive).

For `CCCC(=O)OCCNc1cc(Sc2nc3ccccc3[nH]2)c2nonc2c1[N+](=O)[O-]`, the inhibition was 9.67% (inactive).

With `Cc1ccc2nc(C)cc(N/N=C/c3cccnc3)c2c1`, the inhibition was -6% (inactive).

With `O=c1c2ccccc2oc2ncccc12`, the inhibition was 3.79% (inactive).

Consider `COc1ccc(C(=O)Nc2nc3ccccc3s2)cc1OC`, for which the inhibition is 1.41% (inactive).

Regarding `O=c1oc2ccccc2c(Nc2cccc(O)c2)c1[N+](=O)[O-]`, the inhibition was 1.89% (inactive).

For `Cc1cc(C(=O)CSc2n[nH]c(N)n2)c(C)n1-c1ccccc1`, the inhibition is 1.04% (inactive).

Turning to `CCSC1=NCCN1C(=O)c1c(-c2ccccc2Cl)noc1C`, the inhibition was 4.4% (inactive).

On to `N#Cc1c2c(c(NCCN3CCOCC3)n3c1nc1ccccc13)CCCC2`, for which the inhibition was 6.82% (inactive).

For the molecule `Cc1cccc(-c2nc3c(c(SCC(N)=O)n2)CCCC3)c1`, the inhibition was 14.5% (active).

Consider `CCC(C)(C(=O)NC1CCCCC1)N(C)C(=O)c1ccccn1` (stereo not given), for which the inhibition is 14.8% (active).

Turning to `N#CC(c1nc2ccccc2nc1OCCO)S(=O)(=O)c1ccccc1` (stereo not given), the inhibition was 12.9% (active).

As for `Cc1cc(C)n2nc(C(=O)NCCc3ccccc3)nc2n1`, the inhibition is 14.6% (active).

As to `O=C(CCC(=O)OC(C(=O)c1ccccc1)c1ccccc1)Nc1ccccc1` (stereo not given), the inhibition was -0.93% (inactive).

For the molecule `CC1CCC/C(=N/Nc2nc3ccccc3s2)C1` (stereo not given), the inhibition was 1.47% (inactive).

For the molecule `COc1ccc(N/C=C2/Sc3ccccc3NC2=O)cc1`, the inhibition is 0.09% (inactive).

As to `COc1ccccc1NC(=O)Cn1c(CN2CCCCC2)nc2ccccc2c1=O`, the inhibition is 0.52% (inactive).

As for `O=C(c1cccc(F)c1)N1CCN(Cc2c[nH]c3ccccc23)CC1`, the inhibition was 15% (active).

On to `O=C(NCCCn1ccnc1)C1CC(c2ccccc2Cl)=NO1` (stereo not given), for which the inhibition was -2.77% (inactive).

With `O=C(Nc1cccc2ccccc12)C1CCN(C(=O)Cc2ccccc2)CC1`, the inhibition was 0.74% (inactive).

Regarding `COc1cccc(-c2cc(-c3cccnc3)nc(N)c2C#N)c1`, the inhibition was 2.15% (inactive).

As for `Cc1ccc(/C=C2\SC(=S)N(CC3CCCO3)C2=O)o1` (stereo not given), the inhibition was 9.7% (inactive).

As to `O=C(Cn1cnc2ccccc2c1=O)N1CCN(c2ccccc2)CC1`, the inhibition is 5.67% (inactive).

For `CC1Oc2cc3c(-c4c(O)cc(O)c5c(O)c6c(cc45)OC(C)C(C)C6=O)c(O)cc(O)c3c(O)c2C(=O)C1C` (stereo not given), the inhibition is 16.3% (active) and 8.27% (inactive).

Regarding `Cc1ccc(S(=O)(=O)NC2OC(=O)C(Cl)=C2Cl)cc1` (stereo not given), the inhibition was 13.1% (active).

For the molecule `COc1cc(N=c2ssnc2Cl)cc(OC)c1`, the inhibition was 12.8% (inactive).

As for `Cc1ccc(N2C(=O)NC(=O)/C(=C\c3ccoc3)C2=O)cc1`, the inhibition was 0.76% (inactive).

As to `COc1cc2nc(C3CCC3)n(NC(=O)C3CCC(OC)CC3)c(=O)c2cc1OC` (stereo not given), the inhibition is 0.09% (inactive).

`COc1ccc(C(=O)Nc2ccc([N+](=O)[O-])cn2)c(OC)c1`: the inhibition was 0.14% (inactive).

With `Cc1ccc(C)n1-c1cccc(NC(=O)c2ccccc2)c1`, the inhibition is -0.99% (inactive).
